Laboratory results reported in PubChem BioAssay (NCI).
The panel holds about 79,000 compounds, 15% with a hit somewhere; the sample as a whole holds those more often. A number with no mark means an inactive call. Activity calls are given as the source filed them. Rule as the data show it: active = growth inhibition above about 70%; inactive = the rest.

Assays:
[1] = NCI Yeast Anticancer Drug Screen. Data for the rad52 strain (AID 147);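 also: 0% = growth of vehicle-treated control cultures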; conditions: S. cerevisiae rad52 mutant growth inhibition, stronger effect = higher value
Summary of the method: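 Screen used a yeast mutant impaired in DNA repair. After compound exposure, growth was measured. Values reflect inhibition compared with vehicle-treated cells.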

[2] = NCI Yeast Anticancer Drug Screen. Data for the wt1 strain (AID 149);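 also: 0% = growth of vehicle-treated wt1 cultures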; conditions: S. cerevisiae wt1 strain (SPY 50644) growth inhibition, stronger effect = higher value
Summary of the method: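 Readout: yeast growth inhibition, normalised to vehicle controls, in the wt1 strain exposed to test compounds.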

[3] = NCI Yeast Anticancer Drug Screen. Data for the mgt1 strain (AID 153); conditions: S. cerevisiae mgt1 mutant growth inhibition, stronger effect = higher value
Summary of the method: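 Genetically defined yeast (mgt1) treated with compound; inhibition of growth expressed against vehicle-treated controls.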

[4] = NCI Yeast Anticancer Drug Screen. Data for the rad50 strain (AID 155);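 also: 0% = growth of vehicle-only cultures of the same strain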; conditions: S. cerevisiae rad50 strain growth inhibition, stronger effect = higher value
Summary of the method: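 Compounds were tested on a yeast strain with an engineered DNA damage repair alteration; the reported value is growth inhibition normalised to vehicle treatment.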

[5] = NCI Yeast Anticancer Drug Screen. Data for the mec2-1 strain (AID 157); conditions: S. cerevisiae mec2-1 strain, stronger effect = higher value
Summary of the method: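 Readout is yeast growth inhibition, normalised to vehicle-treated controls, in the mec2-1 strain exposed to compound.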

[6] = NCI Yeast Anticancer Drug Screen. Data for the rad14 strain (AID 159);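 also: 0% = growth of vehicle-treated control cultures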; conditions: S. cerevisiae rad14 strain growth inhibition, stronger effect = higher value
Summary of the method: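 Compound-treated yeast with a defined DNA-repair lesion; growth inhibition normalised to vehicle-treated cultures.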

[7] = NCI Yeast Anticancer Drug Screen. Data for the sgs1 mgt1 strain (AID 161);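 also: 0% = growth of cultures given vehicle only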; conditions: S. cerevisiae sgs1 mgt1 strain, stronger effect = higher value
Summary of the method: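 Yeast cells carrying a defined DNA-repair defect were exposed to test compounds. Growth inhibition was measured relative to vehicle-treated controls.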

[8] = NCI Yeast Anticancer Drug Screen. Data for the CLN2oe strain (AID 163);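 also: 0% = growth of vehicle-only control cultures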; conditions: S. cerevisiae CLN2oe strain, stronger effect = higher value
Summary of the method: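 Values reflect how much compound exposure reduced yeast growth, referenced to vehicle-exposed cells. Assay organism is a strain with a defined genetic change affecting cell-cycle control.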

[9] = NCI Yeast Anticancer Drug Screen. Data for the cln2 rad14 strain (AID 165);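 also: 0% = growth equal to vehicle treated cultures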; conditions: S. cerevisiae cln2 rad14 strain, stronger effect = higher value
Summary of the method: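 Relative to vehicle controls, growth inhibition of compound-treated cln2 rad14 yeast was recorded.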

[10] = NCI Yeast Anticancer Drug Screen. Data for the bub3 strain (AID 167); conditions: S. cerevisiae bub3 mutant strain, stronger effect = higher value
Summary of the method: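 Growth of a checkpoint-deficient yeast mutant is measured after compound exposure. Values represent inhibition relative to vehicle.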

[11] = NCI Yeast Anticancer Drug Screen. Data for the wt2 strain (AID 169);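 also: 0% = growth of vehicle-treated yeast cultures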; conditions: S. cerevisiae wt2 strain growth inhibition, stronger effect = higher value
Summary of the method: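 Values express reduction in yeast growth under compound treatment, referenced to vehicle-treated cells.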

[12] = NCI Yeast Anticancer Drug Screen. Data for the mlh1 strain (AID 171);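 also: 0% = growth of vehicle-treated control cultures of the same strain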; conditions: S. cerevisiae mlh1 strain growth inhibition, stronger effect = higher value
Summary of the method: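 Steps: expose the defined-mutant yeast strain to compound; expose a parallel culture to vehicle; measure growth; express compound effect as inhibition relative to the vehicle culture.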

[13] = NCI Yeast Anticancer Drug Screen. Data for the sgs1 strain (AID 173);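 also: 0% = growth of vehicle-only control cultures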; conditions: S. cerevisiae sgs1 mutant, stronger effect = higher value
Summary of the method: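 Treat defined-mutant yeast with compound; measure growth; calculate inhibition relative to vehicle-treated cells.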

[14] = NCI Yeast Anticancer Drug Screen. Data for the mlh1 rad18 strain (AID 175); conditions: S. cerevisiae mlh1 rad18 strain growth inhibition, stronger effect = higher value
Summary of the method: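 Test agents were incubated with a yeast strain of defined genotype (DNA damage repair defect). Inhibition of growth was derived by comparison with vehicle-exposed cultures.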

[15] = NCI Yeast Anticancer Drug Screen. Data for the rad18 strain (AID 177); conditions: S. cerevisiae rad18 mutant growth inhibition, stronger effect = higher value
Summary of the method: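 A genetically defined yeast mutant impaired in DNA damage repair was treated with test compounds, then its growth was measured against cultures receiving vehicle alone.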

[16] = at 5.0 µM (retest, dose inferred, filed as 0.5)
[17] = at 50.0 µM (retest, dose inferred, filed as 5.0)

## O=C(Nc1ccc(Cl)cc1)OCC#CCCl
[1]; at 1.2 µM
  growth inhibition: 5%
[1]; at 3.7 µM
  growth inhibition: -1%
[1]; at 11.0 µM
  growth inhibition: 15%
[1]; at 33.0 µM
  growth inhibition: 16%
[1]; at 100.0 µM
  growth inhibition: 27%
[2]; at 1.2 µM
  growth inhibition: -1%
[2]; at 3.7 µM
  growth inhibition: 1%
[2]; at 11.0 µM
  growth inhibition: 12%
[2]; at 33.0 µM
  growth inhibition: 10%
[2]; at 100.0 µM
  growth inhibition: 9%
[3]; at 1.2 µM
  growth inhibition: 89% (active)
[3]; at 3.7 µM
  growth inhibition: 96% (active)
[3]; at 11.0 µM
  growth inhibition: 98% (active)
[3]; at 33.0 µM
  growth inhibition: 98% (active)
[3]; at 100.0 µM
  growth inhibition: 98% (active)
[4]; at 1.2 µM
  growth inhibition: -4%
[4]; at 3.7 µM
  growth inhibition: -9%
[4]; [16]
  growth inhibition: 8%
[4]; at 11.0 µM
  growth inhibition: -6%
[4]; at 33.0 µM
  growth inhibition: 15%
[4]; [17]
  growth inhibition: 7%
[4]; at 50.0 µM
  growth inhibition: 10.9%
[4]; at 100.0 µM
  growth inhibition: 28%
[5]; at 1.2 µM
  growth inhibition: 3%
[5]; at 3.7 µM
  growth inhibition: 3%
[5]; [16]
  growth inhibition: 6%
[5]; at 11.0 µM
  growth inhibition: 4%
[5]; at 33.0 µM
  growth inhibition: 2%
[5]; [17]
  growth inhibition: 18%
[5]; at 50.0 µM
  growth inhibition: 2.65%
[5]; at 100.0 µM
  growth inhibition: 8%
[6]; at 1.2 µM
  growth inhibition: 3%
[6]; at 3.7 µM
  growth inhibition: 12%
[6]; at 11.0 µM
  growth inhibition: -5%
[6]; at 33.0 µM
  growth inhibition: -4%
[6]; at 100.0 µM
  growth inhibition: 24%
[7]; [16]
  growth inhibition: 96% (active)
[7]; [17]
  growth inhibition: 98% (active)
[7]; at 50.0 µM
  growth inhibition: 96.7% (active)
[8]; at 1.2 µM
  growth inhibition: -6%
[8]; at 3.7 µM
  growth inhibition: -3%
[8]; at 11.0 µM
  growth inhibition: -3%
[8]; at 33.0 µM
  growth inhibition: 1%
[8]; at 100.0 µM
  growth inhibition: 2%
[9]; [16]
  growth inhibition: 5%
[9]; [17]
  growth inhibition: 7%
[9]; at 50.0 µM
  growth inhibition: -19.2%
[10]; at 1.2 µM
  growth inhibition: -1%
[10]; at 3.7 µM
  growth inhibition: 3%
[10]; [16]
  growth inhibition: 4%
[10]; at 11.0 µM
  growth inhibition: 4%
[10]; at 33.0 µM
  growth inhibition: 3%
[10]; [17]
  growth inhibition: 23%
[10]; at 50.0 µM
  growth inhibition: 18.1%
[10]; at 100.0 µM
  growth inhibition: 1%
[11]; at 1.2 µM
  growth inhibition: 95% (active)
[11]; at 3.7 µM
  growth inhibition: 98% (active)
[11]; at 11.0 µM
  growth inhibition: 99% (active)
[11]; at 33.0 µM
  growth inhibition: 99% (active)
[11]; at 100.0 µM
  growth inhibition: 99% (active)
[12]; at 1.2 µM
  growth inhibition: 83% (active)
[12]; at 3.7 µM
  growth inhibition: 94% (active)
[12]; at 11.0 µM
  growth inhibition: 97% (active)
[12]; at 33.0 µM
  growth inhibition: 98% (active)
[12]; at 100.0 µM
  growth inhibition: 98% (active)
[13]; at 1.2 µM
  growth inhibition: 93% (active)
[13]; at 3.7 µM
  growth inhibition: 96% (active)
[13]; at 11.0 µM
  growth inhibition: 98% (active)
[13]; at 33.0 µM
  growth inhibition: 98% (active)
[13]; at 100.0 µM
  growth inhibition: 98% (active)
[14]; [16]
  growth inhibition: 9%
[14]; [17]
  growth inhibition: 46%
[14]; at 50.0 µM
  growth inhibition: 6.8%
[15]; at 1.2 µM
  growth inhibition: -5%
[15]; at 3.7 µM
  growth inhibition: 6%
[15]; at 11.0 µM
  growth inhibition: 11%
[15]; at 33.0 µM
  growth inhibition: 10%
[15]; at 100.0 µM
  growth inhibition: 52%
